{
  "source": "PubChem BioAssay (NCI)",
  "note": "About 79,000 compounds went through this panel and 15% of them were active in at least one assay; those are over-represented in the sample as a whole. Values without a mark were called inactive. The source made the active and inactive calls. Cut-off read from the data, not from the text of the source: active = growth inhibition above about 70%; inactive = the rest.",
  "data": [
    {"test": "NCI Yeast Anticancer Drug Screen. Data for the bub3 strain (AID 167)", "conditions": "S. cerevisiae bub3 mutant strain, at 50.0 µM, active compounds read high", "method": "Growth inhibition of yeast strains with defined genetic alterations is measured as a screen for potential anti-cancer activity. Selected strains with alterations in DNA damage repair or cell cycle control were exposed to compounds and growth inhibition was measured relative to vehicle treated controls. The strain used in this assay is bub3", "values": [
      {"smiles": "CC=C1C(C(=O)O)C1C(=O)O", "note": "(stereo not given)", "growth inhibition": "15.3%"},
      {"smiles": "OCCCN=C1CCCCC1", "growth inhibition": "-11%"},
      {"smiles": "O=C1CSC(=S)N1", "growth inhibition": "-7.15%"},
      {"smiles": "COC(=O)c1c2c(cc3c1CC1(Cc4cc5c(cc4C1=O)CCC5)C3)CCC2", "note": "(stereo not given)", "growth inhibition": "10.8%"},
      {"smiles": "COc1cc2c(c3c1c(=O)c1ccccc1n3C)C=CC1(CCCCC1)O2", "growth inhibition": "87.5% (active)"},
      {"smiles": "CC1=NOC(C)(O)/C1=N/O", "note": "(stereo not given)", "growth inhibition": "9.75%"},
      {"smiles": "CC[N+](C)(CC)CCOC(C)=O", "growth inhibition": "-6.5%"},
      {"smiles": "Cc1cc(Cl)ccc1OC(=O)NC1CCCCC1", "growth inhibition": "30.4%"},
      {"smiles": "COC1=C(OC)C(=O)C(Sc2ccc3ccccc3c2)=C(Cl)C1=O", "growth inhibition": "91.7% (active)"},
      {"smiles": "CCOC(=O)c1ccc(NCc2cccc([N+](=O)[O-])c2)cc1", "growth inhibition": "73.8% (active)"},
      {"smiles": "CC(=O)NC(Cc1ccc(F)cc1)C(=O)O", "note": "(stereo not given)", "growth inhibition": "-27.6%"},
      {"smiles": "COc1ccc(C(=O)N/N=C/c2c(C)n(C)n(-c3ccccc3)c2=O)cc1", "growth inhibition": "-52.5%"},
      {"smiles": "COC(=O)c1c2c(C)ccc(C)c2nc2c(C)ccc(C)c12", "growth inhibition": "22.7%"},
      {"smiles": "C=CCCC(C)N(C(=O)OC(C)(C)C)S(=O)(=O)c1ccc(C)cc1", "note": "(stereo not given)", "growth inhibition": "-4%"},
      {"smiles": "CC(C)NC(=O)C1CC2C=CC1C2", "note": "(stereo not given)", "growth inhibition": "-9.85%"},
      {"smiles": "O=C(NC(=S)Nc1ccc2ccccc2c1)c1ccc(Cl)cc1Cl", "growth inhibition": "23.4%"},
      {"smiles": "C=C1C(=O)O[C@@H]2[C@H]1CC[C@H](C)[C@@H]1CCC(=O)[C@@]21C", "growth inhibition": "12.8%"},
      {"smiles": "CCN(CC)CCOC(=O)c1c(C)cc(C)cc1C", "growth inhibition": "-15.6%"},
      {"smiles": "CS(=O)(=O)OCC1NC(=O)C(COS(C)(=O)=O)NC1=O", "note": "(stereo not given)", "growth inhibition": "-0.65%"},
      {"smiles": "C/C=C/C(=O)OC1CCCC1", "growth inhibition": "10%"},
      {"smiles": "COc1cccc(N=NN2CCCC2)c1", "growth inhibition": "7.15%"},
      {"smiles": "C/C1=C/C2=CC(C)C[C@@H]2C(=O)[C@]2(C)C(=O)CC(C)(C)[C@H]2CC1=O", "note": "(stereo not given in full)", "growth inhibition": "-13.6%"},
      {"smiles": "COc1ccc(COC(=O)NNC(=O)C2CSC(c3ccccc3)N2C(C)=O)cc1", "note": "(stereo not given)", "growth inhibition": "-8.9%"},
      {"smiles": "CCCCCCCCCCCCCCCCS(=O)(=O)N/N=C/c1ccc2c(c1)OCO2", "growth inhibition": "-0.55%"},
      {"smiles": "COC(=O)c1ccc(/C2=c3\\cc/c([n-]3)=C(\\c3ccc(C(=O)OC)cc3)c3ccc([n-]3)/C(c3ccc(C(=O)OC)cc3)=c3/cc/c([n-]3)=C(\\c3ccc(C(=O)OC)cc3)c3ccc2[n-]3)cc1.[Mn]", "growth inhibition": "-4.55%"},
      {"smiles": "c1ccc2c(CCNC3=NCCO3)cccc2c1", "growth inhibition": "-1.6%"},
      {"smiles": "CNC(=S)N/N=C(C)\\C=N/Nc1ccc(Br)cc1", "growth inhibition": "21.2%"},
      {"smiles": "Cc1ccc(C(=O)c2ccc(C)cc2)cc1", "growth inhibition": "6.3%"},
      {"smiles": "CC(C)(C)[Si](C)(C)OCC1OC(n2cnc3c(N)ncnc32)C(O)C1O", "note": "(stereo not given)", "growth inhibition": "3.5%"},
      {"smiles": "COCCNC(C)=O", "growth inhibition": "-11.2%"},
      {"smiles": "CC(=O)CC(=O)Nc1ccccc1[N+](=O)[O-]", "growth inhibition": "7.05%"},
      {"smiles": "CCOC(=O)C1(C)CCCCC1=O", "note": "(stereo not given)", "growth inhibition": "5.9%"},
      {"smiles": "Cc1ccc(SCCN)cc1", "growth inhibition": "-0.35%"},
      {"smiles": "CS(=O)(=O)OCCCCCCCCCOS(C)(=O)=O", "growth inhibition": "-18.8%"},
      {"smiles": "NNc1nc2ccccc2c(=O)n1NC(=O)C(=O)Nc1cccc(C(F)(F)F)c1", "growth inhibition": "-6.15%"},
      {"smiles": "CCOC(=O)CNC(=O)CCC(=O)OC", "growth inhibition": "5.55%"},
      {"smiles": "O=C(NCc1ccccc1)C1CCN(Cc2c[nH]c3ccccc23)CC1", "growth inhibition": "1.7%"},
      {"smiles": "COc1ccc(/C=C2\\CCC(CNc3cc(C)on3)C2=O)cc1", "note": "(stereo not given)", "growth inhibition": "29.1%"},
      {"smiles": "O=C1c2ccccc2C(c2ccccc2)C1c1ccccc1", "note": "(stereo not given)", "growth inhibition": "20.6%"},
      {"smiles": "OCCCCCCO", "growth inhibition": "4.3%"}
    ]}
  ]
}
